TDP1 inh = qHTS Assay for Inhibitors of Tyrosyl-DNA Phosphodiesterase (TDP1) | Tyrosyl-DNA phosphodiesterase 1 (Homo sapiens), Q9NUW8 | recombinant TDP1, AlphaScreen DNA substrate cleavage | Potency, µM (top dose mostly 130 µM), for inactives: at the highest dose activity change, negative = inhibition, actives largely listed as inhibitors | hit rate 0.28% among 350,000; further: on the % scale 0 is the no-effect control and ±100 the full control effect; nearly all actives have a fitted effect of over 40% in size
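Compounds were preincubated with Tdp1 (1 nM final) for 15 min at room temperature before substrate (15 nM final) started a 5 min reaction; beads (10 ug/ml final) were then added for 10 min before AlphaScreen detection.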
Sfp PPTase inh = qHTS Assay for Inhibitors of Bacillus subtilis Sfp phosphopantetheinyl transferase (PPTase); 4'-phosphopantetheinyl transferase ffp (Bacillus subtilis), Q9F4F7; Biochemical Sfp PPTase activity, qHTS; Potency, µM, without a hit: largest response in the series, negative = inhibition, hits mostly inhibitors; hit rate 3.5% among 310,000;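 further: the enzyme is Sfp with the accession as filed and its product quenches rhodamine fluorescence; 0% = enzyme reaction without inhibitor and -100% = no enzyme wells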
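Sfp 15 nM + cpd, 15 min RT; start w/ rhodamine-CoA 5 uM, BHQ-2-YbbR 12.5 uM (final); 50 mM Hepes pH 7.6, 10 mM MgCl2, 0.01% NP-40, 0.01% BSA; read 525/598 nm at 0 and 30 min.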
JMJD2A Tudor inh = qHTS Assay for Inhibitors of JMJD2A-Tudor Domain | AlphaScreen JMJD2A-Tudor / H3K4me3 peptide binding | Potency, µM (top dose mostly 114 µM), for inactives: at the highest dose activity change, negative = inhibition, usual class: inhibitors | hit rate 4.4% among 390,000 | AID 504339, 2011; further: on the % scale 0 is the no-effect control and ±100 the full control effect; nearly all actives have a fitted effect of over 50% in size
G9a inh = qHTS Assay for Inhibitors of Histone Lysine Methyltransferase G9a; hit rate 8.8% among 350,000; AID 504332, 2011; G9a H3K9 monomethylation, AlphaScreen, 2 h; Histone-lysine N-methyltransferase EHMT2 (Homo sapiens), Q96KQ7; Potency, µM (highest dose often 102 µM), inactives show at the top dose activity, negative = inhibition, actives largely listed as inhibitors; further: on the % scale 0 is the no-effect control and ±100 the full control effect; nearly all actives have a fitted effect of over 75% in size
Target sequence (Q96KQ7 913-1193 limits assumed): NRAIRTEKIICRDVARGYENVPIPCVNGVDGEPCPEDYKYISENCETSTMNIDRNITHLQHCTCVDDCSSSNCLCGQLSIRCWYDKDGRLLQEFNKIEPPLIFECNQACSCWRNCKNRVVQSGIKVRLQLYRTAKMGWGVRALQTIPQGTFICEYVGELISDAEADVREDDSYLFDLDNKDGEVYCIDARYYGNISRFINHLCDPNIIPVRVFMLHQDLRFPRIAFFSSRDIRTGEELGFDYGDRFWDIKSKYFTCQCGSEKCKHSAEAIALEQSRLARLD
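Quantitative HTS format: methyltransferase activity on a biotin-tagged H3K9 peptide is measured by AlphaScreen, using a rabbit anti-monomethyl-H3K9 antibody with streptavidin donor and anti-IgG acceptor beads. Final levels are 20 nM enzyme, 500 nM peptide, 20 uM SAM; 2 h RT.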
HP1b binding inh = HTS for Inhibitors of HP1-beta Chromodomain Interactions with Methylated Histone Tails; hit rate 0.56% among 390,000; Potency, µM (series often up to 114 µM), without a hit: at the highest dose activity change, negative = inhibition, actives largely listed as inhibitors; AID 540317, 2011; AlphaScreen HP1-beta / biotin-H3K9me3 peptide binding; further: nearly all actives have a fitted effect of over 70% in size
Target sequence (P83916 whole entry, looked up): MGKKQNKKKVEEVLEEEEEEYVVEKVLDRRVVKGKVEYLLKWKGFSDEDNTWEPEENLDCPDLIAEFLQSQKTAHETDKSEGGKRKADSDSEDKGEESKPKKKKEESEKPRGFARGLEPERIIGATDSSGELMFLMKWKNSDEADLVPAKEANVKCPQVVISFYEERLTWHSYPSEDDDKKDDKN
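AlphaScreen: HP1-beta (50 nM) preformed 30 min with biotin-H3(1-18)K9me3 peptide (50 nM) in PBS pH 7.4, 0.01% Tween-20. Compound added for 30 min at RT, then streptavidin donor/nickel chelate acceptor beads (10 ug/mL) for 30 min.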
BAZ2B inh = qHTS Assay for Inhibitors of BAZ2B. AlphaScreen BAZ2B-H3K14Ac peptide displacement. hit rate 4.4% among 360,000. Bromodomain adjacent to zinc finger domain protein 2B (Homo sapiens), Q9UIF8. Potency, µM (series often up to 114 µM), without a hit: at the top dose activity change, negative = inhibition, hits mostly inhibitors; further: on the % scale 0 is the no-effect control and ±100 the full control effect; nearly all actives have a fitted effect of over 60% in size
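BAZ2B (50 nM) with biotin-H3(5-23)K14Ac peptide (50 nM) in PBS pH 7.4, 0.01% Tween-20, preformed 30 min, then compound 30 min at room temperature; top concentration 110uM. AlphaScreen streptavidin donor/nickel chelate acceptor beads (10 ug/mL final), 20 min dark, signal read.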
* = called active by the depositor; ? = inconclusive; . = no result given; [ ] = dose if it differs, or a comment. This is a sample that favours compounds with a hit; in the whole collection about 12% have one here. The call rests on the fitted dose curve; in most records, active means well fitted curve in the direction sought with a large enough effect; inconclusive means small, poorly fitted or top-dose-only effect, or another doubt; inactive means no such curve, though single readings can be large; an effect the other way counts as inactive or inconclusive. Potency means the concentration at half of the fitted maximal effect.

SMILES	TDP1 inh	Sfp PPTase inh	JMJD2A Tudor inh	G9a inh	HP1b binding inh	BAZ2B inh
COC(=O)C(C)Sc1nc2c(c(=O)n(C)c(=O)n2C)n1CCC(C)C (centres undefined)	-5%	-14%	12%	79µM*	20%	-2%
COc1ccc(C2=NOC3(CC(=O)N(c4ccc5ccccc5c4)C3=O)C2)c(OC)c1 (centres undefined)	.	3%	50µM*	?	-20%	?
CN(C)CCN(C(=O)c1ccc(S(=O)(=O)N(C)C)cc1)c1nc2cc3c(cc2s1)OCCO3	5%	-6%	-15%	56µM*	10%	.
CN(C)c1ccc(CNC(=O)C2CCN(Cc3cc4ccccc4n3Cc3ccccc3)CC2)cc1	13%	.	11µM*	11µM*	-22%	3.5µM*
C=CCn1c(O)c(N=Nc2ccccc2)c2ccccc21	.	-13%	-27%	?	4%	-34%
Cc1cc2cc(CNS(=O)(=O)c3ccc4ccccc4c3)ccc2n1C	8%	-24%	?	?	-6%	?
O=C(O)Cn1c(=O)c2c3c(sc2n(Cc2ccc(Cl)cc2Cl)c1=O)CCCC3	.	-1%	-14%	?	19%	-9%
Cc1ccccc1OCCn1c(CCNC(=O)C2CCCCC2)nc2ccccc21	-8%	.	-26%[57.1 µM]	5%[59 µM]	21%[57 µM]	-2%
C=C(C)C(=O)Nc1cccc(C2=NOC3(C2)C[C@H](C(N)=O)N(C(=O)c2ccccc2C(=O)c2ccccc2)C3)c1 (some centres undefined)	.	-4%	7.9µM*	?	?	10µM*
CCS(=O)(=O)C1=NN2C(=N)/C(=C\c3ccc(OCCOc4cccc(OC)c4)c(OC)c3)C(=O)N=C2S1	.	-29%	56µM*	56µM*	5%	35µM*
CC(=O)Nc1ccc(S(=O)(=O)NNC(=O)c2ccc([N+](=O)[O-])cc2)cc1	4%	-6%	-13%	-22%	3%	-16%
Oc1[nH]c2ccccc2c1N=Nc1ccccn1	.	.	-26%	.	29%	.
COc1ccc(Cn2nnnc2CN(Cc2cc3ccc(C)cc3[nH]c2=O)C2CCCC2)cc1	8%	7%	-26%	35µM*	10%	3%
Cc1ccc([N+](=O)[O-])c(OCCN2CCc3ccccc3C2)c1	8%	-28%	20µM*	10µM*	?	50µM*
CCCCCCCCCCCCCCC[C@@H](O)[C@H](CO)NC(=O)CCCCCCC	7%	29%	.	30%[59 µM]	.	.
CC(CN1CCCCC1)OC(=O)COc1ccc(Cl)cc1 (centres undefined)	.	8%	?	.	18%	10%
CN(C(=O)CSc1nnc(-c2ccccc2F)o1)C1CCCCC1	-1%	.	-5%	-2%[59 µM]	53%	-15%
O=C(O)C1CCCN1S(=O)(=O)c1cccc(S(=O)(=O)N2CCCC2C(=O)O)c1 (centres undefined)	.	22%	-13%	3.2µM*	65%	-8%
CCN(CC)S(=O)(=O)c1ccc2[nH]c(=O)cc(C(=O)NCc3ccccc3)c2c1	8%	9%	-6%	?	16%	8%
O=C(Cc1ccccc1)NCc1n[nH]c(=S)n1-c1ccccc1	0%	5%	-17%[11.4 µM]	?	?	-20%
CCNC(=S)N(Cc1ccco1)Cc1cc2cc(OCC)ccc2[nH]c1=O	0%	10µM*	-21%	45µM*	11%	?
O=C(CNCc1ccc(Cl)cc1)Nc1ccc(C(=O)N2CCCCC2)cc1	0%	?	1.1µM*	7.1µM*	45µM*	56µM*
CCOC(=O)c1sc2nc(CN3CCCCC3)nc(Cl)c2c1C	0%	-3%	-8%	50µM*	27%	-32%
C=CCOn1c(=O)c(-c2ccc(OCC)cc2)[n+]([O-])c2ccccc21	.	15%	6%	-2%[2.33 µM]	31%	7%
CC(=O)c1cccc(Oc2cc(NN3CCCCC3)c([N+](=O)[O-])cc2[N+](=O)[O-])c1	.	18%	?	50µM*	-12%	?
SMILES	TDP1 inh	Sfp PPTase inh	JMJD2A Tudor inh	G9a inh	HP1b binding inh	BAZ2B inh
CN(C)CCCN(C(=O)CCOc1ccccc1)c1nc2c(F)cccc2s1	3%	50µM*	-32%	22µM*	23%	.
COC(=O)c1sc(-c2ccc(Cl)cc2)cc1NC(=O)/C=C/C(=O)O	.	?	-8%	-28%	40%	-11%
O=C(CSc1n[nH]c(=O)[nH]c1=O)Nc1cccc(S(=O)(=O)N2CCOCC2)c1	-2%	-7%	-17%	-23%	32%	-2%
Cc1cc(C)c2cc3c(N)c(C(=O)Nc4c(C)[nH]c(=O)[nH]c4=O)sc3nc2c1	2%	?	?	-15%	89%	50µM*
CCOc1ccc(C(=O)CCC(=O)Nc2ncccc2O)cc1	.	.	-31%	1%[2.33 µM]	13%	56µM*
O=C(c1ccc(C(F)(F)F)cc1)N1CCN(c2ccc(N3CCOCC3)nn2)CC1	0%	.	-6%	-30%	30%	10%
Cc1[nH]c2ccccc2c1SCC(=O)O	-5%	5%	-10%	?	35%	-22%
COc1ccc(CN2C(=O)[C@H]3Cc4c([nH]c5ccccc45)C(C)(C)N3C2=O)cc1	.	.	?	.	-10%	.
Cc1ccc(-c2nnn(CC(=O)N(c3cccc(O)c3)C(C(=O)NC(C)(C)C)c3cccs3)n2)o1 (centres undefined)	0%	4%	-20%	45µM*	5%	1%
Cc1ccc(C(=O)NNC2=NC(C)(C)Cc3ccccc32)cc1	.	11%	-12%	?	39%	-15%
Cc1ccc(CNC(=O)C23CN(Cc4ccccc4)CC2C(c2cccc([N+](=O)[O-])c2)=NO3)cc1 (centres undefined)	12%	-9%	?	?	-3%	-5%
O=C(CC(c1ccco1)C1CCCCC1=O)c1ccco1 (centres undefined)	4%	-5%	-26%	56µM*	26%	?
O=C(/C=C/Nc1ccc(F)c(F)c1)c1cccs1	0%	-10%	-19%	45µM*	31%	1%
Nc1cccc2c1C(=O)c1ccc(Cl)cc1C2=O	.	.	14µM*	.	?	.

Source: PubChem
